# Reference: PubChem BioAssay (Tox21)
# Values without a mark were called inactive. Results filed as inconclusive are left out. A call without a number means that no potency is given here. Calls of active or inactive are those of the source. Unless noted, the call rests on the fitted dose curve; in most records, active means well fitted curve in the direction sought with a large enough effect in the repeat runs; inconclusive means weak or mixed curves; inactive means no such curve, though single readings can be large; an effect the other way counts as inactive or inconclusive.
# Assays:
# [1] = qHTS assay for small molecule agonists of the p53 signaling pathway (AID 651631; calls by dose curve; further: nearly all actives have a fitted effect of over 15% in size)
# Method in brief: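 Fluorescence intensity from cleaved LiveBLAzer B/G substrate (2 h, room temperature) served as the signal. Beforehand, HCT-116 reporter cells bearing p53 response elements were treated 16 h at 37 °C with DMSO-dissolved compounds.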
# [2] = qHTS assay for small molecules that induce genotoxicity in human embryonic kidney cells expressing luciferase-tagged ATAD5 (AID 651632); further: nearly all actives have a fitted effect of over 15% in size
# Method in brief: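 Reporter cells (HEK293T) express luciferase-tagged ATAD5, a protein that accumulates after DNA damage. Treat 16 hr at 37C/5% CO2, add Amplite, wait 30 min at RT, and read luminescence.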
# [3] = qHTS assay for small molecule agonists of the p53 signaling pathway - cell viability (AID 651633; calls by dose curve;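 further: p53RE-bla HCT reporter cells with a stable beta-lactamase p53 reporter; series mostly up to about 83 µM; nearly all actives have a fitted effect of over 30% in size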)
# Method in brief: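 p53RE-bla cells were treated with compound for 16 hours at 37 C. Cytotoxicity was then measured as CellTiter-Glo luminescence after 30 min at room temperature.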
# [4] = qHTS assay for small molecules that induce genotoxicity in human embryonic kidney cells expressing luciferase-tagged ATAD5 - cell viability (AID 651634; calls by dose curve; further: nearly all actives have a fitted effect of over 25% in size)
# Method in brief: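 Seeding of 2,000 HEK293T ATAD5-luciferase cells per well preceded pin-tool compound transfer. Plates sat 15.5 hr at 37C under 5% CO2, then fluorescence was read after 30 min with CellTiter-Fluor.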
# [5] = qHTS assay for small molecule disruptors of the mitochondrial membrane potential - cell viability (AID 720634; calls by dose curve;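 further: human HepG2 liver cancer cells; series mostly up to about 83 µM; nearly all actives have a fitted effect of over 20% in size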)
# Method in brief: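 Measuring cytotoxicity alongside mitochondrial potential, the screen quantified ATP by luminescence in HepG2 cells after 1 hr compound incubation and a 30 min room-temperature CellTiter-Glo step.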
# [6] = qHTS assay for small molecule disruptors of the mitochondrial membrane potential (AID 720635); further: potency means the concentration at half of the fitted maximal effect
# Method in brief: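 HepG2 cells exposed to compound 1 hr at 37C, then Mito-MPS dye 30 min. Ratio read of aggregate (540/590 nm) versus monomer (490/535 nm) fluorescence.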
# [7] = qHTS assay to test for compound auto fluorescence at 590 nm (red) in HepG2 cells (AID 720674)
# Method in brief: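 HepG2 cells, 2,000 per well in MEM with 10% FBS, attached overnight at 37 C, then got 23 nL compound or DMSO. After 1 hr at 37 C, 5% CO2, red fluorescence was read at 540/590 nm against Rose Bengal sodium as reference.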
# [8] = qHTS assay to test for compound auto fluorescence at 535 nm (green) in HepG2 cells (AID 720675)
# [9] = qHTS assay to test for compound auto fluorescence at 460 nm (blue) in HEK293 cells (AID 720678)
# Method in brief: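 After cell attachment (4-5 hr, 37C), compounds were pinned onto HEK293 monolayers in 10% dialyzed FBS medium. The blue channel (405/460 nm) was read following overnight culture. Equivalency was calculated against triamterene.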
# [10] = qHTS assay to test for compound auto fluorescence at 590 nm (red) in HEK293 cells (AID 720679)
# Method in brief: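 Plates of HEK293 cells (10% dialyzed FBS) are treated with 23 nL compound or DMSO vehicle after a 4-5 hr attachment period, incubated overnight at 37C, and read for red fluorescence at 540/590nm.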
Compound,Potency [1],Potency [2],Potency [3],Potency [4],Potency [5],Potency [6],outcome [7],outcome [8],Potency [9],outcome [10],"fluorescence, relative to Rose Bengal [7]","fluorescence, % of fluorescein control [8]","fluorescence, % of triamterene [9]","fluorescence, % of fluorescent control [10]"
CCCOCCOCCO,inactive,inactive,inactive,inactive,inactive,inactive,inactive,inactive,inactive,inactive,–,–,–,–
N#C[C@@H]1C[C@@H]2C[C@@H]2N1C(=O)[C@@H](N)C12CC3CC(CC(O)(C3)C1)C2,inactive,inactive,inactive,inactive,inactive,inactive,inactive,inactive,inactive,–,–,–,–,–
C/C=C(\C)C(=O)OCCC(C)CCC=C(C)C (configuration not stated),inactive,inactive,inactive,inactive,inactive,inactive,inactive,inactive,inactive,inactive,–,–,–,–
CC#N,inactive,inactive,inactive,inactive,inactive,inactive,inactive,inactive,inactive,inactive,–,–,–,–
CC(=O)Nc1ccc(N)cc1,inactive,inactive,inactive,inactive,inactive,inactive,inactive,inactive,inactive,inactive,–,–,–,–
Cc1ccc(S)cc1,inactive,inactive,inactive,inactive,inactive,inactive,inactive,inactive,inactive,inactive,–,–,–,–
Cc1ccnc2ccccc12,inactive,inactive,inactive,inactive,inactive,19.3 µM (active),inactive,inactive,inactive,–,–,–,–,–
COc1cc2[nH]c(=O)[nH]c(=O)c2cc1OC,inactive,inactive,inactive,inactive,inactive,inactive,–,–,–,–,0.0405% [at 18.6 µM],-0.0154% [at 18.6 µM],-0.031% [at 18.6 µM],-0.538% [at 18.6 µM]
Cc1nc2ccccc2s1,inactive,inactive,inactive,inactive,inactive,inactive,inactive,inactive,inactive,inactive,–,–,–,–
Cc1ccccc1N1C(=O)c2cc(S(N)(=O)=O)c(Cl)cc2NC1C (configuration not stated),inactive,inactive,inactive,inactive,inactive,inactive,inactive,inactive,inactive,inactive,–,–,–,–
CCCCCCCCCOC(C)=O,inactive,inactive,inactive,inactive,inactive,inactive,inactive,inactive,inactive,inactive,–,–,–,–
CCOC(=O)/C=C/C(=O)O,inactive,inactive,inactive,inactive,inactive,inactive,inactive,inactive,inactive,inactive,–,–,–,–
CCCOC(=O)c1ccc(N)cc1,inactive,inactive,inactive,inactive,inactive,inactive,inactive,inactive,inactive,–,–,–,–,–
Nc1nccs1,inactive,inactive,inactive,inactive,inactive,inactive,inactive,inactive,inactive,–,–,–,–,–
O=C1OCCN1/N=C/c1ccc([N+](=O)[O-])o1,inactive,inactive,inactive,inactive,inactive,inactive,inactive,inactive,inactive,inactive,–,–,–,–
CNC(=S)NC,inactive,inactive,inactive,inactive,inactive,–,inactive,inactive,inactive,inactive,–,–,–,–
CC(CCO)CCc1ccccc1 (configuration not stated),inactive,inactive,inactive,inactive,inactive,inactive,inactive,inactive,inactive,inactive,–,–,–,–
O=S1OCCO1,inactive,inactive,inactive,inactive,–,–,inactive,inactive,inactive,inactive,–,–,–,–
CCn1nc(C)c2c1C(=O)NCC(c1ccc(O)cc1)=N2,inactive,inactive,inactive,inactive,inactive,–,inactive,inactive,inactive,inactive,–,–,–,–
Cc1cc(O)c2c(O)c3c(O)cccc3cc2c1,inactive,inactive,inactive,inactive,–,18.8 µM (active),inactive,inactive,inactive,inactive,–,–,–,–
CC(C)(CCl)c1ccccc1,inactive,inactive,inactive,inactive,inactive,–,inactive,–,inactive,inactive,–,–,–,–
O=C(O)c1ccc(CO)o1,inactive,inactive,inactive,inactive,inactive,inactive,inactive,–,inactive,inactive,–,–,–,–
CCOC(=O)c1ccccc1C,inactive,inactive,inactive,inactive,inactive,–,inactive,inactive,inactive,inactive,–,–,–,–
C[Si](NC1CCCCC1)(NC1CCCCC1)NC1CCCCC1,inactive,inactive,inactive,inactive,inactive,inactive,inactive,inactive,inactive,inactive,–,–,–,–
